Broadly, the AC50 is the midpoint of the concentration-response curve, whichever way the signal moves.

Structures are written as SMILES. Several values for one entry are separate records, joined by “and”; a condition that tells them apart may be missing. Equal entries are not always repeated. The source holds several records for some structures; these can differ, active in one and inactive in another. Activity calls are given as the source filed them. Rule for the calls: active = hit-call score of the fitted dose curve at least 0.9, where 1 is the maximum; inactive = score below 0.9.

The assay deals with X-box-binding protein 1 (Homo sapiens) (UniProt P17861). As to the kind of experiment: ATG_Xbp1_CIS: Attagene CIS-FACTORIAL HepG2 Assay for human X-box Binding Protein 1 (XBP1) (AID 2282972). The settings on record: HepG2 XBP1 cis-element reporter, Attagene multiplex; actives raise or lower the signal. The procedure: ATG_CIS is a cell-based, multiplexed-readout assay that uses HepG2, a human liver cell line, with measurements taken at 24 hours after chemical dosing in a 24-well plate.ATG_Xbp1_CIS is one of 52 assay component(s) measured or calculated from the ATG_CIS assay. It is designed to make measurements of mRNA induction, a form of inducible reporter, as detected with fluorescence intensity signals by Reverse transcription polymerase chain reaction (RT-PCR) and Capillary electrophoresis technology.Data from the assay component ATG_Xbp1_CIS was analyzed into 1 assay endpoint. This assay endpoint, ATG_Xbp1_CIS, was analyzed with bidirectional fitting relative to DMSO as the negative control and baseline of activity. Using a type of inducible reporter, measures of mRNA for gain or loss-of-signal activity can be used to understand the reporter gene at the transcription factor-level as they relate to the gene XBP1. Furthermore, this assay endpoint can be referred to as a primary readout, because this assay has produced multiple assay endpoints where this one serves a reporter gene function. To generalize the intended target to other relatable targets, this assay endpoint is annotated to the dna binding intended target family, where the subfamily is basic leucine zipper.
X-box-binding protein 1 (Homo sapiens), sequence (P17861 whole entry, looked up): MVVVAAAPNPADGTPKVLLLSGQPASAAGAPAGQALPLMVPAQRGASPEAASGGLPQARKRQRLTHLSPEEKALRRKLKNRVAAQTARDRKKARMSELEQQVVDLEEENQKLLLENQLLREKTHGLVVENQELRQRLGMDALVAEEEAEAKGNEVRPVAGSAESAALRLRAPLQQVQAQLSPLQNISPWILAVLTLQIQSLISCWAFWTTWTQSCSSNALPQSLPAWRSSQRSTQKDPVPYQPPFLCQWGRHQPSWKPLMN
Human liver HepG2 cells are transiently transfected with multiple reporter transcription units (MRTUs) in 6-well plates using FuGene 6 reagent (Roche; 3 ml FuGene/1 mg DNA). The MRTU constructs are regulated by a cis-regulating element (promoter). […] A major difference between the CIS and TRANS system is that in CIS activities of endogenous TFs are measured, whereas the TRANS assay evaluates changes in activities of exogenous, chimeric NR-Gal4 proteins. […] At the end of 24 hour incubation, total RNA was isolated using TriZol reagent (Invitrogen). The isolated RNA is then reverse-transcribed using oligo(dT) primer and Mo-MLV reverse transcriptase (Invitrogen) with DNAse I (Ambion) treatment for 30 min. The one-tenth of the produced cDNA was amplified by PCR using Taq DNA polymerase (Invitrogen) and two reporter sequence-specific primers. The PCR products were fluorescently labeled by primer extension with 6-arboxyfluorescein (6-FAM) 5'-labeled reporter sequence-specific primer (2 min at 95 C, 20 s at 68 C and 10 min at 72 C) and these products were digested with 5U of HpaI (New England Biolabs) for 2h at 37 C. The fragments were purified using Qiaquick PCR columns (Qiagen), analyzed on an ABI 3130xL genetic analyzer (Applied Biosystems) with peak positions identified by using a set of X-rhodamine (ROX)-labeled MapMarker1000 molecular weight standards (BioVentures). The raw capillary electrophoresis data was processed using Attagraph software (Attagene).
On to `O=C(OCCOCCOC(=O)c1ccccc1)c1ccccc1`, for which the compound was called inactive.
Still for that read-out and setting: the same measure for `c1ccc2c(c1)ccc1ccccc12`: “inactive”.
The same measure, in the same setting: the value for `CCCCOCCO` was “inactive”; that for `O=C(O)c1ccccc1C(c1ccc(O)cc1)c1ccc(O)cc1` was “inactive”.
Same read-out and setting: the value for `Cc1oc(-c2ccccc2)nc1CCOc1ccc(C[C@H](Nc2ccccc2C(=O)c2ccccc2)C(=O)O)cc1` was “inactive”; that for `CC[C@H](c1ccc(O)cc1)[C@@H](CC)c1ccc(O)cc1` was “inactive”; that for `OC1CCCCC1` was “inactive”.
In the case of `Oc1cc2ccccc2c2ccccc12`, the outcome was inactive.
Regarding `CCCOC(=O)c1ccc(O)cc1`, the outcome was inactive and the AC50 was 73.5 µM (active).
In the case of `CN(C)C=O`, the compound was called inactive.
`CC1=C(/C=C/C(C)=C/C=C/C(C)=C/C(=O)O)C(C)(C)CCC1`: the half-maximal activity concentration (AC50) is 44.3 µM (active) and 8.86 µM (active).
As to `CC[C@H](C)[C@@H](C(=O)O)n1sc2ccccc2c1=O`, the result was inactive.
The same measure, in the same setting: the same measure for `CCCCCCC(=O)O`: “inactive”.
For the compound `NC(=O)N1C(=O)C(C(=O)c2cc(Cl)cs2)c2cc(F)c(Cl)cc21` (stereo not given), the concentration at half-maximal activity (AC50) was 14.1 µM (active).
On the same count and under the same terms, the same measure for `CC#C[C@]1(O)CC[C@H]2[C@@H]3CCC4=CC(=O)CCC4=C3[C@@H](c3ccc(N(C)C)cc3)C[C@@]21C`: 35.7 µM (active) [middle of 4 runs].
On to `Nc1cccc2c(N)cccc12`, for which the call was inactive.
Same read-out and setting: the same measure for `CCc1nn(C2CCCCC2)c2cc(C3(C#N)CCC(C(=O)O)CC3)ccc12` (stereo not given): “inactive”; for `CCCCCCCCOC(=O)CCCCCCCCC(=O)OCCCCCCCC`: “inactive”; for `O=C(/C=C/c1ccc(O)cc1)CC(=O)/C=C/c1ccc(O)cc1`: “inactive”.
On the same count and under the same terms, the same measure for `CCc1ccc(CCOc2ccc(CC3SC(=O)NC3=O)cc2)nc1` (stereo not given): “inactive”.
Turning to `CCC(=C(c1ccc(O)cc1)c1ccc(OCCN(C)C)cc1)c1ccccc1`, the outcome was inactive; the AC50 is 11.2 µM (active) and 2.37 µM (active).
In the case of `FC(F)(I)C(F)(F)C(F)(F)C(F)(F)C(F)(F)C(F)(F)I`, the result was inactive.
The same measure, in the same setting: the value for `CN1CCC[C@H]1c1cccnc1` was “inactive”; that for `CC(O)CO` (stereo not given) was “inactive”.
Regarding `OCCC(F)(F)C(F)(F)C(F)(F)C(F)(F)C(F)(F)C(F)(F)C(F)(F)C(F)(F)F`, the half-maximal activity concentration (AC50) is 48.2 µM (active) and 112 µM (active).
With `O=c1c(-c2ccc(O)cc2)coc2cc(O)ccc12`, the result was inactive.
Still for that read-out and setting: the same measure for `c1ccc2c(c1)Cc1ccccc1-2`: “inactive”; for `CCCCC[C@H](O)CC(=O)CCc1ccc(O)c(OC)c1`: “inactive”.
The same measure, in the same setting: the same measure for `C=C(C)C(=O)OCCC(F)(F)C(F)(F)C(F)(F)C(F)(F)C(F)(F)C(F)(F)F`: “inactive”.
Still for that read-out and setting: the value for `CN1CCN(c2ccccc2/C=C2\SCCN(c3ccc(Cl)c(Cl)c3)C2=O)CC1` was “inactive”.
For `CC(O)C(=O)O` (stereo not given), the call was inactive.
With `Cc1ccc(S(=O)(=O)O)c(C)c1`, the outcome was inactive.
Turning to `CCOC(=O)CC(O)(CC(=O)OCC)C(=O)OCC`, the outcome was inactive.
Same read-out and setting: the same measure for `CCCCCCCCCCCCN1CCCC1=O`: “inactive”.
For `CC(=O)CC(C)(C)O`, the outcome was inactive.
On the same count and under the same terms, the value for `Cc1cc(C)c(O)c(C)c1` was “inactive”.
For the compound `OCCC(F)(F)C(F)(F)C(F)(F)C(F)(F)C(F)(F)C(F)(F)F`, the concentration at half-maximal activity (AC50) is 134 µM (active) and the result was inactive.

For the origin of these results see PubChem BioAssay (EPA / NIEHS).
